# PubChem BioAssay (EPA / NIEHS)
# “And” between values parts separate entries of the source, which are not always exact repeats. Identical values can stand only once. Some compounds were tested as several samples or in several runs, with calls that do not always agree. The source made the active and inactive calls. How the source made its calls: active means hit-call score of the fitted dose curve at least 0.9, where 1 is the maximum; inactive means score below 0.9.
# Read-out: Tumor necrosis factor (Homo sapiens) (UniProt P01375)
# Test: BSK_BT_xTNFa: BioMAP Diversity Plus: BT Assay for Tumor necrosis factor alpha (TNF-alpha) Biomarker Activity (AID 2284230)
# Conditions: primary human B cells with PBMC
# Procedure: BSK_BT is a cell-based, multiplexed-readout assay that uses B cell and peripheral blood mononuclear cells, a human vascular primary cell co-culture, with measurements taken at 24 hours after chemical dosing in a microplate: 96-well plate.BSK_BT_xTNFa is an assay component of the BSK_BT assay. It measures secreted TNF-alpha related to regulation of gene expression using LumineX xMAP technology.Data from the assay component BSK_BT_xTNFa was analyzed at the endpoint, BSK_BT_xTNFa, in the positive analysis fitting direction relative to DMSO as the negative control and baseline of activity. Using a type of cytokine quantitation reporter, gain or loss-of-signal activity can be used to understand protein changes. To generalize the intended target to other relatable targets, this assay endpoint is annotated to the 'cytokine' intended target family, where the subfamily is 'inflammatory factor'.
# The levels of cell surface (or secreted, indicated by the prefix "s") biomarker endpoints were measured by ELISA. Overt cytotoxicity to cells in confluent adherent cultures (all systems other than the BT system) was assessed by measuring total protein levels using sulforhodamine B (SRB) staining in parallel cultures at the time of biomarker measurements, indicated as SRB endpoints. For proliferation assays for adherent cell types, individual cell types are cultured at sub-confluence and relative cell numbers quantified by SRB staining at time points optimized for each system (48 h: 3C and CASM3C systems; 72 h: BT and HDF3CGF systems; 96 h: SAg system). SRB was performed by staining cells with 0.1% SRB after fixation with 10% TCA and reading wells at 560 nm.Viability and proliferation of PBMC (T cells) was quantified by Alamar Blue reduction for the SAg and BT systems. For PBMC viability (referred to as PBMC Cytotoxicity within the assay endpoint names), cells were plated (75,000/well in a 96-well plate) and then chemical samples added for 1 h before addition of activators, SEB and TSST-1 (20 ng/mL final concentration each). Cells were incubated for 90 h. Then, Alamar Blue (20 uL/well) (Invitrogen, Cat DAL1100) was added for 6 h, and the plates were read with a fluorescence microplate reader at 546/580 nm (excitation/emission). For PBMC proliferation, cells were plated and activated as above but incubated for only 16 h prior to addition of Alamar Blue. Plates were read after 6 h.
# Sequence of Tumor necrosis factor (Homo sapiens) (P01375 whole entry, looked up): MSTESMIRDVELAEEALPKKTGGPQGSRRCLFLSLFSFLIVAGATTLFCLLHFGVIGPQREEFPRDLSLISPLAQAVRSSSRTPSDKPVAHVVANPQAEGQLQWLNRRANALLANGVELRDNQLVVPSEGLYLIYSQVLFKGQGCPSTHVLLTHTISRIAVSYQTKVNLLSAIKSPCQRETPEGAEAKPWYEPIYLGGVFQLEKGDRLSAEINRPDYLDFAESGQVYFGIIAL
Compound,outcome,AC50
CCCCOCCOCCOC(=O)CCCCC(=O)OCCOCCOCCCC,inactive,–
FC(F)(F)C(F)(F)CNCC(F)(F)C(F)(F)F,inactive,–
O=C(O)C(F)(F)C(F)(F)C(F)(F)C(F)(F)F,inactive,–
O=P(O)(O)OCCC(F)(F)C(F)(F)C(F)(F)C(F)(F)C(F)(F)C(F)(F)F,inactive,–
OCCCC(F)(F)C(F)(F)C(F)(F)C(F)(F)C(F)(F)C(F)(F)C(F)(F)F,–,20.2 µM (active) and 23 µM (active)
FC(F)(F)C(F)(F)C(F)(F)C(F)(F)C(F)(F)C(F)(F)C(F)(F)I,inactive,–
FC(F)(F)C(F)(F)C(F)(F)C(F)(F)C(F)(F)C(F)(F)CC1CO1 (stereo not given),inactive,–
O=C(O)C(F)(OC(F)(F)C(F)(OC(F)(F)C(F)(OC(F)(F)C(F)(F)C(F)(F)F)C(F)(F)F)C(F)(F)F)C(F)(F)F (stereo not given),inactive,–
CS(C)(=O)=O,inactive,–
FC(F)(F)C(F)(F)C(F)(F)C(F)(F)C(F)(F)C(F)(F)C(F)(F)C(F)(F)CCS,inactive,–
C=CC(F)(F)C(F)(F)C(F)(F)C(F)(F)C(F)(F)C(F)(F)C(F)(F)C(F)(F)C=C,inactive,–
O=S(=O)(OCC(F)F)C(F)(F)F,inactive,1.01 µM (active)
Cc1ccc(S(=O)(=O)OCC(F)(F)C(F)(F)C(F)(F)C(F)(F)C(F)(F)C(F)F)cc1,inactive,–
O=C(O)C(F)(OC(F)(F)C(F)(OC(F)(F)C(F)(F)C(F)(F)F)C(F)(F)F)C(F)(F)F (stereo not given),inactive,–
O=C(O)C(F)(F)C(F)(F)C(F)F,inactive,–
CCCCCCC(C)OC(=O)CCCCC(=O)OC(C)CCCCCC (stereo not given),inactive,–
O=C(Cl)C(F)(F)C(F)(F)C(F)(F)C(F)(F)C(F)(F)C(F)(F)C(F)(F)C(F)(F)F,inactive,–
CCc1ccc(C(c2ccc(CC)cc2)C(Cl)Cl)cc1,–,28.5 µM (active)
OCCCC(F)(F)C(F)(F)C(F)(F)F,inactive,–
C=C(C)C(=O)OCCC(F)(F)C(F)(F)C(F)(F)C(F)(F)C(F)(C(F)(F)F)C(F)(F)F,inactive,–

Compound,outcome,AC50
CCCCCCCCC(F)(F)C(F)(F)C(F)(F)C(F)(F)C(F)(F)C(F)(F)F,inactive,–
OCC(F)(F)C(F)(F)C(F)(F)C(F)F,inactive,–
O=C(O)C(F)(F)C(F)(F)C(F)(F)C(F)(F)C(F)(F)C(F)(F)C(F)(F)C(F)(F)C(F)(F)C(F)(F)C(F)(F)C(F)(F)F,inactive,–
O=S(=O)(O)C(F)(F)C(F)(F)C(F)(F)C(F)(F)C(F)(F)C(F)(F)C(F)(F)F,inactive,–
CCCCNc1ccccc1,inactive,–
C=CC(F)(F)C(F)(F)C(F)(F)C(F)(F)C(F)(F)C(F)(F)C(F)(F)C(F)(F)F,inactive,–
O=C(O)C(F)(F)C(F)(F)F,inactive,–
CC(=O)Nc1ccc(N=Nc2cc(C)ccc2O)cc1,inactive,–
O=C(O)C=C(C(F)(F)F)C(F)(F)F,–,30 µM (active) and 34.9 µM (active)
FC(F)(F)C(F)(F)C(F)(F)N(C(F)(F)C(F)(F)C(F)(F)F)C(F)(F)C(F)(F)C(F)(F)F,inactive,–
C=C(C)C(=O)OCC(F)(F)C(F)(F)C(F)(F)C(F)(F)C(F)(F)C(F)(F)C(F)(F)F,inactive,–
C=CC(=O)OCC(F)(F)C(F)(F)C(F)(F)C(F)(F)COC(=O)C=C,–,9.76 µM (active) and 9.35 µM (active)
CO[Si](OC)(c1ccccc1)c1ccccc1,inactive,–
CCc1c(Br)c(Br)c(Br)c(Br)c1Br,inactive,–
FC(F)(F)C(F)(F)C(F)(F)C(F)(F)C(F)(F)C(F)(F)C(F)(F)C(F)(F)F,inactive,–
NC(=O)C(F)(F)C(F)(F)C(F)(F)C(F)(F)F,inactive,–
CC(C)(C)C(=O)CC(=O)C(F)(F)C(F)(F)C(F)(F)F,inactive,–
FC(F)(F)C(F)(F)C(F)(F)CI,inactive,–
O=S(=O)(OCCOC(F)(F)F)C(F)(F)F,inactive,–
